Holding throughout (conditions): concentration: 1 μM, replicates: in singlicate; n = 1
Assay [1] deals with ALK.
Assay [2] relates to T1, AMPK-alpha1.
T1 construct: gene PRKAA1

Assay [3] concerns T2, AMPK-alpha2.
T2 construct: gene PRKAA2

Assay [4] relates to ANKK1.
The subject of assay [5] is T3, ARK5.
T3 construct: gene NUAK1

The subject of assay [6] is T4, ASK1.
T4 construct: gene MAP3K5

Assay [7] has as its system T5, ASK2.
T5 construct: gene MAP3K6

Assay [8] deals with AURKA.
Assay [9] relates to AURKB.
Assay [10] concerns AURKC.
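Further: KINOMEscan kinase panel screen.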

Take `O=C(Nc1n[nH]c2nc(-c3ccccc3)c(Cl)cc12)C1CC1` [SB-734909]: the “%Inh” value in assay [1] is 15%; in assay [2], 0%; in assay [3] it was 10%; in assay [4], 19%; in [5], 1%; in assay [6], 0%. The “%Inh” value in assay [7] came out at 21%; in [8], 28%; in assay [9], 33%; in [10], 25%.

`Nc1ncnc2c1ncn2-c1cccc(F)c1` [SKF-97560]: the “%Inh” value in assay [1] was determined as 43%; in [2], 0%; in assay [3] it was 0%; in [4] it was 17%; in assay [5] it was 2%; in assay [6] it was 18%. Besides, the “%Inh” value in assay [7] is reported as 35%; in assay [8], 0%; in assay [9], 6%; in assay [10], 0%.

As for `Cc1cccc(-c2cc(-c3c[nH]nc3-c3ccccn3)ccn2)c1` [GW679395], the “%Inh” value in [1] is listed as 30%; in assay [2], 0%; in [3], 0%; in assay [4] it was 0%; in assay [5] it was 0%; in [6], 5%. The “%Inh” value is 0% in [7], 8% in assay [8], 15% in assay [9] and 0% in assay [10].

Take `Nc1ncnc2c1ncn2-c1ccc(Cl)cc1` [AH2635]: the “%Inh” value in assay [1], in assay [2], in assay [3], in assay [4], in [5] and in assay [6] was 0% each time. In addition, the “%Inh” value in assay [7] turned out to be 0%; in [8], 0%; in [9], 0%; in assay [10] it was 17%.

Source of the values: article PMC5540273 (PLoS ONE, 2017).
